The text below walks through data of PMC8222333, “AsCas12a ultra nuclease facilitates the rapid generation of therapeutic cell medicines”.

Targets include dAsCas12a S542R (Acidaminococcus sp., UniProt U2UMQ6 1-1307, S542R;D908A;E993A;D1235A); d-enCas12a (Acidaminococcus sp., UniProt U2UMQ6 1-1307, E174R;S542R;K548R;D908A;E993A;D1235A); d-enCas12a-Ultra (Acidaminococcus sp., UniProt U2UMQ6 1-1307, E174R;S542R;K548R;M537R;F870L;D908A;E993A;D1235A).
Holding throughout (experiment): Spec-seq (native PAGE EMSA with sequencing of bound and unbound); 25 mM Tris-HCl pH 7.4, 150 mM KCl, 5 mM MgCl2, 10% glycerol, 1 mM DTT, 40 ng/uL salmon sperm DNA; 400 nM Cas12a, 480 nM crRNA, 50 nM library, 37 C 1 h; native PAGE at room temperature; high values mean tight binding
Common to all, as to details: protein: recombinant
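Further: relative affinity from the bound to unbound sequence frequency ratio in Spec-seq.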

B1: CGGC (dsDNA)
DNA 1: GCTATCTAGTGCTCAGTACGCACTGCGGCAGGAAACTTCTGGCAGGACCAGGTCATGAGATCGGAAGAGCACACGTCTGAACTCCAGTCA
DNA 2: TGACTGGAGTTCAGACGTGTGCTCTTCCGATCTCATGACCTGGTCCTGCCAGAAGTTTCCTGCCGCAGTGCGTACTGAGCACTAGATAGC
RNA: AAUUUCUACUCUUGUAGAUAGGAAACUUCUGGCAGGACC
As to B1, the figures for the binding signal with dAsCas12a S542R, with d-enCas12a and in the experiment with d-enCas12a-Ultra were -8.51 lnKA, -5.63 lnKA and -3.15 lnKA, respectively.

B2: GAGC (dsDNA)
DNA 1: GCTATCTAGTGCTCAGTACGCACTGGAGCAGGAAACTTCTGGCAGGACCAGGTCATGAGATCGGAAGAGCACACGTCTGAACTCCAGTCA
DNA 2: TGACTGGAGTTCAGACGTGTGCTCTTCCGATCTCATGACCTGGTCCTGCCAGAAGTTTCCTGCTCCAGTGCGTACTGAGCACTAGATAGC
RNA: AAUUUCUACUCUUGUAGAUAGGAAACUUCUGGCAGGACC
As for B2, the figures for the binding signal with dAsCas12a S542R, in the experiment with d-enCas12a and with d-enCas12a-Ultra were -8.89 lnKA, -5.66 lnKA and -3.45 lnKA, respectively.

B3: CTAC (dsDNA)
DNA 1: GCTATCTAGTGCTCAGTACGCACTGCTACAGGAAACTTCTGGCAGGACCAGGTCATGAGATCGGAAGAGCACACGTCTGAACTCCAGTCA
DNA 2: TGACTGGAGTTCAGACGTGTGCTCTTCCGATCTCATGACCTGGTCCTGCCAGAAGTTTCCTGTAGCAGTGCGTACTGAGCACTAGATAGC
RNA: AAUUUCUACUCUUGUAGAUAGGAAACUUCUGGCAGGACC
Turning to B3, the binding signal is -8.27 lnKA with dAsCas12a S542R, -4.66 lnKA in the experiment with d-enCas12a and -1.69 lnKA with d-enCas12a-Ultra.

B4: CTCG (dsDNA)
DNA 1: GCTATCTAGTGCTCAGTACGCACTGCTCGAGGAAACTTCTGGCAGGACCAGGTCATGAGATCGGAAGAGCACACGTCTGAACTCCAGTCA
DNA 2: TGACTGGAGTTCAGACGTGTGCTCTTCCGATCTCATGACCTGGTCCTGCCAGAAGTTTCCTCGAGCAGTGCGTACTGAGCACTAGATAGC
RNA: AAUUUCUACUCUUGUAGAUAGGAAACUUCUGGCAGGACC
Turning to B4, the binding signal with dAsCas12a S542R is -6.92 lnKA; in the experiment with d-enCas12a it was -3.29 lnKA; with d-enCas12a-Ultra it was -0.685 lnKA.

B5: CTGC (dsDNA)
DNA 1: GCTATCTAGTGCTCAGTACGCACTGCTGCAGGAAACTTCTGGCAGGACCAGGTCATGAGATCGGAAGAGCACACGTCTGAACTCCAGTCA
DNA 2: TGACTGGAGTTCAGACGTGTGCTCTTCCGATCTCATGACCTGGTCCTGCCAGAAGTTTCCTGCAGCAGTGCGTACTGAGCACTAGATAGC
RNA: AAUUUCUACUCUUGUAGAUAGGAAACUUCUGGCAGGACC
With B5, the binding signal in the experiment with dAsCas12a S542R was -8.71 lnKA; with d-enCas12a it was -5.32 lnKA; in the experiment with d-enCas12a-Ultra, -2.48 lnKA.

B6: GACC (dsDNA)
DNA 1: GCTATCTAGTGCTCAGTACGCACTGGACCAGGAAACTTCTGGCAGGACCAGGTCATGAGATCGGAAGAGCACACGTCTGAACTCCAGTCA
DNA 2: TGACTGGAGTTCAGACGTGTGCTCTTCCGATCTCATGACCTGGTCCTGCCAGAAGTTTCCTGGTCCAGTGCGTACTGAGCACTAGATAGC
RNA: AAUUUCUACUCUUGUAGAUAGGAAACUUCUGGCAGGACC
Consider B6, for which the binding signal with dAsCas12a S542R is -8.46 lnKA; with d-enCas12a, -3.91 lnKA; with d-enCas12a-Ultra, -1.34 lnKA.

B7: CGGT (dsDNA)
DNA 1: GCTATCTAGTGCTCAGTACGCACTGCGGTAGGAAACTTCTGGCAGGACCAGGTCATGAGATCGGAAGAGCACACGTCTGAACTCCAGTCA
DNA 2: TGACTGGAGTTCAGACGTGTGCTCTTCCGATCTCATGACCTGGTCCTGCCAGAAGTTTCCTACCGCAGTGCGTACTGAGCACTAGATAGC
RNA: AAUUUCUACUCUUGUAGAUAGGAAACUUCUGGCAGGACC
B7: the figures for the binding signal with dAsCas12a S542R, with d-enCas12a and with d-enCas12a-Ultra were -8.62 lnKA, -5.84 lnKA and -3.41 lnKA, respectively.

B8: GAAC (dsDNA)
DNA 1: GCTATCTAGTGCTCAGTACGCACTGGAACAGGAAACTTCTGGCAGGACCAGGTCATGAGATCGGAAGAGCACACGTCTGAACTCCAGTCA
DNA 2: TGACTGGAGTTCAGACGTGTGCTCTTCCGATCTCATGACCTGGTCCTGCCAGAAGTTTCCTGTTCCAGTGCGTACTGAGCACTAGATAGC
RNA: AAUUUCUACUCUUGUAGAUAGGAAACUUCUGGCAGGACC
B8: the binding signal is -8.59 lnKA with dAsCas12a S542R, -5.9 lnKA in the experiment with d-enCas12a and -3.33 lnKA in the experiment with d-enCas12a-Ultra.

B9: CTGG (dsDNA)
DNA 1: GCTATCTAGTGCTCAGTACGCACTGCTGGAGGAAACTTCTGGCAGGACCAGGTCATGAGATCGGAAGAGCACACGTCTGAACTCCAGTCA
DNA 2: TGACTGGAGTTCAGACGTGTGCTCTTCCGATCTCATGACCTGGTCCTGCCAGAAGTTTCCTCCAGCAGTGCGTACTGAGCACTAGATAGC
RNA: AAUUUCUACUCUUGUAGAUAGGAAACUUCUGGCAGGACC
As to B9, the values for the binding signal with dAsCas12a S542R, with d-enCas12a and with d-enCas12a-Ultra were -8.46 lnKA, -5.9 lnKA and -3.29 lnKA, respectively.

B10: GACT (dsDNA)
DNA 1: GCTATCTAGTGCTCAGTACGCACTGGACTAGGAAACTTCTGGCAGGACCAGGTCATGAGATCGGAAGAGCACACGTCTGAACTCCAGTCA
DNA 2: TGACTGGAGTTCAGACGTGTGCTCTTCCGATCTCATGACCTGGTCCTGCCAGAAGTTTCCTAGTCCAGTGCGTACTGAGCACTAGATAGC
RNA: AAUUUCUACUCUUGUAGAUAGGAAACUUCUGGCAGGACC
As for B10, the results for the binding signal with dAsCas12a S542R, with d-enCas12a and with d-enCas12a-Ultra were -8.65 lnKA, -5.63 lnKA and -3.01 lnKA, respectively.

B11: GACA (dsDNA)
DNA 1: GCTATCTAGTGCTCAGTACGCACTGGACAAGGAAACTTCTGGCAGGACCAGGTCATGAGATCGGAAGAGCACACGTCTGAACTCCAGTCA
DNA 2: TGACTGGAGTTCAGACGTGTGCTCTTCCGATCTCATGACCTGGTCCTGCCAGAAGTTTCCTTGTCCAGTGCGTACTGAGCACTAGATAGC
RNA: AAUUUCUACUCUUGUAGAUAGGAAACUUCUGGCAGGACC
As to B11, the binding signal with dAsCas12a S542R is -8.67 lnKA; in the experiment with d-enCas12a, -4.44 lnKA; with d-enCas12a-Ultra, -1.74 lnKA.

B12: GACG (dsDNA)
DNA 1: GCTATCTAGTGCTCAGTACGCACTGGACGAGGAAACTTCTGGCAGGACCAGGTCATGAGATCGGAAGAGCACACGTCTGAACTCCAGTCA
DNA 2: TGACTGGAGTTCAGACGTGTGCTCTTCCGATCTCATGACCTGGTCCTGCCAGAAGTTTCCTCGTCCAGTGCGTACTGAGCACTAGATAGC
RNA: AAUUUCUACUCUUGUAGAUAGGAAACUUCUGGCAGGACC
As for B12, the binding signal was -8.56 lnKA with dAsCas12a S542R, -5.57 lnKA with d-enCas12a and -2.93 lnKA with d-enCas12a-Ultra.

B13: GAAG (dsDNA)
DNA 1: GCTATCTAGTGCTCAGTACGCACTGGAAGAGGAAACTTCTGGCAGGACCAGGTCATGAGATCGGAAGAGCACACGTCTGAACTCCAGTCA
DNA 2: TGACTGGAGTTCAGACGTGTGCTCTTCCGATCTCATGACCTGGTCCTGCCAGAAGTTTCCTCTTCCAGTGCGTACTGAGCACTAGATAGC
RNA: AAUUUCUACUCUUGUAGAUAGGAAACUUCUGGCAGGACC
For the molecule B13, the binding signal is -8.23 lnKA with dAsCas12a S542R, -5.82 lnKA with d-enCas12a and -3.51 lnKA with d-enCas12a-Ultra.

B14: GAAT (dsDNA)
DNA 1: GCTATCTAGTGCTCAGTACGCACTGGAATAGGAAACTTCTGGCAGGACCAGGTCATGAGATCGGAAGAGCACACGTCTGAACTCCAGTCA
DNA 2: TGACTGGAGTTCAGACGTGTGCTCTTCCGATCTCATGACCTGGTCCTGCCAGAAGTTTCCTATTCCAGTGCGTACTGAGCACTAGATAGC
RNA: AAUUUCUACUCUUGUAGAUAGGAAACUUCUGGCAGGACC
For the molecule B14, the binding signal was -8.54 lnKA in the experiment with dAsCas12a S542R, -5.79 lnKA with d-enCas12a and -3.39 lnKA in the experiment with d-enCas12a-Ultra.

B15: GAAA (dsDNA)
DNA 1: GCTATCTAGTGCTCAGTACGCACTGGAAAAGGAAACTTCTGGCAGGACCAGGTCATGAGATCGGAAGAGCACACGTCTGAACTCCAGTCA
DNA 2: TGACTGGAGTTCAGACGTGTGCTCTTCCGATCTCATGACCTGGTCCTGCCAGAAGTTTCCTTTTCCAGTGCGTACTGAGCACTAGATAGC
RNA: AAUUUCUACUCUUGUAGAUAGGAAACUUCUGGCAGGACC
For the molecule B15, the binding signal with dAsCas12a S542R was -8.7 lnKA; with d-enCas12a, -5.87 lnKA; with d-enCas12a-Ultra, -3.36 lnKA.

B16: GAGT (dsDNA)
DNA 1: GCTATCTAGTGCTCAGTACGCACTGGAGTAGGAAACTTCTGGCAGGACCAGGTCATGAGATCGGAAGAGCACACGTCTGAACTCCAGTCA
DNA 2: TGACTGGAGTTCAGACGTGTGCTCTTCCGATCTCATGACCTGGTCCTGCCAGAAGTTTCCTACTCCAGTGCGTACTGAGCACTAGATAGC
RNA: AAUUUCUACUCUUGUAGAUAGGAAACUUCUGGCAGGACC
For B16, the results for the binding signal in the experiment with dAsCas12a S542R, with d-enCas12a and with d-enCas12a-Ultra were -8.58 lnKA, -5.78 lnKA and -3.48 lnKA, respectively.

B17: GAGG (dsDNA)
DNA 1: GCTATCTAGTGCTCAGTACGCACTGGAGGAGGAAACTTCTGGCAGGACCAGGTCATGAGATCGGAAGAGCACACGTCTGAACTCCAGTCA
DNA 2: TGACTGGAGTTCAGACGTGTGCTCTTCCGATCTCATGACCTGGTCCTGCCAGAAGTTTCCTCCTCCAGTGCGTACTGAGCACTAGATAGC
RNA: AAUUUCUACUCUUGUAGAUAGGAAACUUCUGGCAGGACC
On to B17, for which the binding signal was -8.75 lnKA with dAsCas12a S542R, -5.9 lnKA with d-enCas12a and -3.51 lnKA with d-enCas12a-Ultra.
